According to PubChem BioAssay (EPA / NIEHS):
Calls of active or inactive are those of the source. How the source made its calls: active means hit-call score of the fitted dose curve at least 0.9, where 1 is the maximum; inactive means score below 0.9. Peptide text beside a SMILES is read from it.

Experiment: ATG_NFI_CIS: Attagene CIS-FACTORIAL HepG2 Assay for human Nuclear Factor I (NFI) (AID 2282989)
Conditions: HepG2 cis-regulatory reporter, NFI response element transcription; actives raise or lower the signal
Method: ATG_CIS is a cell-based, multiplexed-readout assay that uses HepG2, a human liver cell line, with measurements taken at 24 hours after chemical dosing in a 24-well plate.ATG_NFI_CIS is one of 52 assay component(s) measured or calculated from the ATG_CIS assay. It is designed to make measurements of mRNA induction, a form of inducible reporter, as detected with fluorescence intensity signals by Reverse transcription polymerase chain reaction (RT-PCR) and Capillary electrophoresis technology.Data from the assay component ATG_NFI_CIS was analyzed into 1 assay endpoint. This assay endpoint, ATG_NFI_CIS, was analyzed with bidirectional fitting relative to DMSO as the negative control and baseline of activity. Using a type of inducible reporter, measures of mRNA for gain or loss-of-signal activity can be used to understand the reporter gene at the transcription factor-level as they relate to the gene NFIA. Furthermore, this assay endpoint can be referred to as a primary readout, because this assay has produced multiple assay endpoints where this one serves a reporter gene function. To generalize the intended target to other relatable targets, this assay endpoint is annotated to the dna binding intended target family, where the subfamily is nuclear factor I.
Human liver HepG2 cells are transiently transfected with multiple reporter transcription units (MRTUs) in 6-well plates using FuGene 6 reagent (Roche; 3 ml FuGene/1 mg DNA). The MRTU constructs are regulated by a cis-regulating element (promoter). […] A major difference between the CIS and TRANS system is that in CIS activities of endogenous TFs are measured, whereas the TRANS assay evaluates changes in activities of exogenous, chimeric NR-Gal4 proteins. […] At the end of 24 hour incubation, total RNA was isolated using TriZol reagent (Invitrogen). The isolated RNA is then reverse-transcribed using oligo(dT) primer and Mo-MLV reverse transcriptase (Invitrogen) with DNAse I (Ambion) treatment for 30 min. The one-tenth of the produced cDNA was amplified by PCR using Taq DNA polymerase (Invitrogen) and two reporter sequence-specific primers. The PCR products were fluorescently labeled by primer extension with 6-arboxyfluorescein (6-FAM) 5'-labeled reporter sequence-specific primer (2 min at 95 C, 20 s at 68 C and 10 min at 72 C) and these products were digested with 5U of HpaI (New England Biolabs) for 2h at 37 C. The fragments were purified using Qiaquick PCR columns (Qiagen), analyzed on an ABI 3130xL genetic analyzer (Applied Biosystems) with peak positions identified by using a set of X-rhodamine (ROX)-labeled MapMarker1000 molecular weight standards (BioVentures). The raw capillary electrophoresis data was processed using Attagraph software (Attagene).

Structure (SMILES) | outcome | AC50
CC(=O)OCC=C(C)C | inactive | –
CCCCC1C(=O)N(c2ccccc2)N(c2ccccc2)C1=O | inactive | –
CCCCOC(=O)CCC(C)=O | inactive | –
Cc1cccc(C(C)(C)C)c1O | inactive | –
COC(=O)[C@H](Cc1ccccc1)NC(=O)[C@@H](N)CC(=O)O (H-Asp-Phe-OMe) | inactive | –
CC(=O)OC1CCCCC1C(C)(C)C (stereo not given) | inactive | –
Clc1cc(Cl)c(Cl)c(Cl)c1Cl | inactive | –
Cc1c(C(=O)c2c[nH]n(C)c2=O)ccc(S(C)(=O)=O)c1C1=NOCC1 | inactive | –
CCC(C)N (stereo not given) | inactive | –
CC(C)=CCCC(C)=CC#N | inactive | –
O=C(O[C@@H]1Cc2c(O)cc(O)cc2O[C@@H]1c1cc(O)c(O)c(O)c1)c1cc(O)c(O)c(O)c1 | inactive | –
CCOC(=O)OC(=O)OCC | inactive | –
N#CC1(N)CCCCC1 | inactive | –
Oc1c(Cl)cc(Cl)c(Cl)c1Cl | inactive | –
CC(CC(C)C)=NO | inactive | –
CCCCC(CC)COC(=O)/C=C/c1ccc(OC)cc1 (stereo not given) | inactive | –
CCc1cccc(C)c1N(C(=O)CS(=O)(=O)O)C(C)COC (stereo not given) | inactive | –
CCC1(C)C(=O)N(Cl)C(=O)N1Cl (stereo not given) | – | 60.6 µM (active)
CCCCNS(=O)(=O)c1ccccc1 | inactive | –
CCCCCCCCCCCCCCCCCCOS(=O)(=O)O | – | 33.4 µM (active)

Structure (SMILES) | outcome | AC50
COCC(=O)O | inactive | –
CCNc1nc(NC(C)(C)C)nc(OC)n1 | inactive | –
CCCCNC(=S)NCCCC | inactive | –
CCC(C)C(=O)OCCc1ccccc1 (stereo not given) | inactive | –
CCOB(OCC)OCC | inactive | –
CC1=C(O)C(=O)C(C)O1 (stereo not given) | inactive | –
CC1CCC(=O)C1=O (stereo not given) | inactive | –
Cc1ccc2c(c1)CCCN2 | inactive | –
CCc1cccc(CC)c1 | inactive | –
CCCCCC1=CCCC1=O | inactive | –
CCN(CC)c1cccc(C)c1 | inactive | –
Nc1ccnc(=O)[nH]1 | inactive | –
CC(=O)c1ccccc1O | inactive | –
O=C(O)CC(C(=O)O)S(=O)(=O)O (stereo not given) | inactive | –
CC(Cl)COP(=O)(OCC(C)Cl)OCC(C)Cl (stereo not given) | inactive | –
Nc1ccc(C(=O)OCCCOC(=O)c2ccc(N)cc2)cc1 | inactive | –
CCOC(=O)c1ccc(C)cc1 | inactive | –
O=C(Oc1ccccc1)c1ccccc1C(=O)Oc1ccccc1 | inactive | –
O=C(Cl)c1ccc(C(=O)Cl)cc1 | inactive | –
Nc1cccc(N)n1 | inactive | –
